High-throughput results (PubChem)
Shown is part of a subset that was picked to be rich in hits.
RMI FANCM FP – blocks RMI1/RMI2 complex binding to FANCM MM2 peptide; Fluorescence polarization, RMI core complex with F-MM2 peptide; stronger effect = lower value; FP signal (polarization) at 33 µM; actives 0.58% (n = 70,000); AID 1159607; in the data active means FP signal below about 40
* = called active by the depositor; ! = not active in a repeat.

SMILES | RMI FANCM FP
O=C(Nc1nc(-c2cc(Cl)sc2Cl)cs1)c1ccc([N+](=O)[O-])s1 | 28*
CC(=O)Nc1cccc(NC(=O)CSc2nc(CC(=O)Nc3ccc(C)cc3C)cs2)c1 | 63
CCOC(=O)N1CCN(C(=O)CSc2nc3c(c(=O)n2-c2ccc(OCC)cc2)SCC3)CC1 | 81
O=C(N/N=C\c1ccc(O)cc1)N/N=C\c1ccc(O)cc1 | 57
O=C(c1ccc2nsnc2c1)N1CCN(C2c3ccccc3-c3ccccc32)CC1 | 55
COc1ccccc1-c1nnc(Nc2nc3ccc(F)cc3s2)o1 | 29*
CC1CCCCN1S(=O)(=O)c1ccc(C(=O)Nc2nc3c(s2)C(=O)CC(C)(C)C3)cc1 (stereo unspecified) | 72
Cc1nc(Cl)c2c3c(sc2n1)CCCC3 | 57
O=C(Cc1cccs1)NCCOc1ccc2nnc(-c3ccc(F)cc3)n2n1 | 68
COc1ccc(-c2cc(-c3ccc(C)c(C)c3)nc(SCC(=O)NCc3ccc4c(c3)OCO4)c2C#N)cc1OC | 104
CS(=O)(=O)c1cccc(-c2nnc(NC(=O)c3ccc(S(=O)(=O)N4CCc5ccccc5C4)cc3)o2)c1 | 64
CCNc1nc(SCC(=O)NC(=O)Nc2ccccc2)nc2sc3c(c12)CCN(C)C3 | 33*!
COc1ccc(-c2c3c(nc4sc(C(=O)c5ccc(Cl)c(Cl)c5)c(N)c24)CC(C)(C)CC3=O)cc1 | 99
O=C1c2cc(Cl)c(Cl)cc2C(=O)N1c1ccc(Oc2ccccc2)cc1 | 64
CCOc1ccc(NC(=O)N2CCN(c3ccc4nnc(-c5ccco5)n4n3)CC2)cc1 | 69
Oc1c(Cl)cc(Cl)cc1/C=N\NCCc1ccccn1 | 45
CCOC(=O)OCCN1C(=O)c2cccc3c(Br)ccc(c23)C1=O | 59
CC(=O)ON1C(=O)c2cccc3cccc(c23)C1=O | 52
Cc1cc(NC(=O)c2cc(C)on2)n(-c2nc3ccccc3s2)n1 | 66
Cc1nc(-n2nc(-c3ccco3)cc2NC(=O)c2ccc(Br)o2)[nH]c(=O)c1C | 39*
COc1ccc(-c2c3c(nc4sc(C(=O)c5ccc6c(c5)OCCO6)c(N)c24)CC(C)(C)CC3=O)cc1 | -6*
COC(=O)c1ccc(OCC(O)CN2CCN(CCN3C(=O)c4cccc5cccc(c45)C3=O)CC2)cc1 (stereo unspecified) | 56
COc1cccc2sc(Nc3nc(C(C)(C)C)cs3)nc12 | 61
CCOc1ccc(N=C2NC(=O)S/C2=C\C=C\c2ccccc2)cc1 | 66
NC(=O)C1Cc2ccccc2N1C(=O)C1CC1 (stereo unspecified) | 66
SMILES | RMI FANCM FP
N#Cc1c(N)nc2c(c1-c1ccc(Cl)cc1)CCCC2 | 54
CC(C)=CC(=O)Nc1nc(-c2ccccc2Cl)cs1 | 72
COc1ccc(CC(=O)Nc2cc(-c3ccco3)nn2-c2nc(C)c(C)c(=O)[nH]2)cc1OC | 33*
COCc1cc(C)nc2oc(C(=O)c3ccccc3)c(N)c12 | 61
Cc1ccc(C)c(Cn2cnc3c(-c4cccc(Cl)c4)csc3c2=O)c1 | 66
O=C(Nc1nc(-c2ccc3c(c2)OCCO3)cs1)c1ccc2ncsc2c1 | 68
C[C@]12CC[C@@H](O)CC1CCC1C2CC[C@](C)(C(=O)O)C1/C=C1/Nc2ccccc2C1=O (stereo partly specified) | 38
NC(=O)Cc1csc(Nc2cccc(C(F)(F)F)c2)n1 | 29*
Cc1ccc(C(=O)Nc2sc3c(c2-c2nc4ccccc4s2)CCN(C(C)C)C3)c(C)c1 | 36
O=C(CCc1nc2sc3c(c2c(=O)[nH]1)CCCCC3)N1CCN(c2ccccc2F)CC1 | 66
Cc1cc(O)c2c(c1)C(=O)c1cccc(O)c1C2=O | 50
COC(=O)c1ccc2c(=O)n(CCCN3CCN(c4cc(C)ccc4C)CC3)c(=S)[nH]c2c1 | 71
COc1ccc(C(=O)Nc2ccc(C)cc2C(=O)c2ccccc2)c(OC)c1 | 63
Cc1cc(C(=O)Nc2sc3c(c2C(N)=O)CCN(Cc2ccccc2)C3)on1 | 92
Cc1ccc(N=C2C=C(Cl)C(=O)C(Cl)=C2)cc1 | 54
Cn1c2c(c(=O)n(C)c1=O)C(c1cccc(F)c1)C1=C(CC(C)(C)CC1=O)N2 (stereo unspecified) | -8*
NC(=O)C[n+]1ccc2ccccc2c1 | 12*
CC(/C=C1\SC(=O)N(CC(=O)Nc2ccc(O)cc2)C1=O)=C\c1ccccc1 | 54
COCCN1CCCc2ccc(NS(=O)(=O)c3ccccc3Cl)cc21 | 62
Cc1cccc(Cn2c(N3CCN(Cc4cc(C)ccc4C)CC3)nc3c2c(=O)[nH]c(=O)n3C)c1 | 53
CCOC(=O)c1nn(-c2ccc(OC)cc2)c(=O)c2c(NC(=O)c3c(OCC)ccc4ccccc34)scc12 | 64
COc1ccc(C(CNC(=O)C(=O)Nc2ccc(OC)cc2OC)N2CCOCC2)cc1 (stereo unspecified) | 68
CC(=O)ON1C(=O)c2cccc3c([N+](=O)[O-])ccc(c23)C1=O | -6*
O=c1cc(-c2ccccc2)oc2cc(O)cc(O)c12 | 55
O=C(Nc1ccc2c(c1)OCCO2)Nc1cccs1 | 56
SMILES | RMI FANCM FP
COC(=O)c1sccc1NC(=O)c1c(C)c(=O)on1C | 62
CN(C)C(=O)NC1c2ccccc2-c2ccccc21 | 58
CC(C)(C)C(=O)Nc1sc2c(c1C#N)CCCC2 | 58
COc1cccc(C(c2sc3nc(C)nn3c2O)N2CCN(C(c3ccccc3)c3ccccc3)CC2)c1 (stereo unspecified) | 60
O=C(c1ccccc1)c1ccc2c3c(cccc13)C(=O)N(c1ccc3c4c(cccc14)CC3)C2=O | 18*
O=C(Nc1ccc(F)c(C(F)(F)F)c1)C1CCN(c2ccc(-c3ccco3)nn2)CC1 | 68
CN(C(=O)/C=C/c1ccccc1)C1CCS(=O)(=O)C1 (stereo unspecified) | 59
COC(=O)c1ccc(CSc2nc(=O)n3ccc(C)cc3n2)o1 | 48
Cc1nc(-c2ccc(F)cc2)sc1CCNC(=O)CN1C(=O)c2ccccc2C1=O | 57
CCOC(=O)C1=C(Nc2ccc(OC(F)(F)F)cc2)OCC1=O | 59
CCOc1ccccc1CN1C(=O)C2(SC(NC(C)=O)=NN2C(C)=O)c2cccc(Cl)c21 (stereo unspecified) | 22*
O=c1oc(-c2cccs2)nc2c(Br)cc(Br)c(F)c12 | 54
NC[C@@H]1O[C@H](O[C@H]2[C@@H](O)[C@H](O[C@@H]3[C@@H](O)[C@H](N)C[C@H](N)[C@H]3OC3O[C@H](CO)[C@@H](O)[C@H](O)[C@H]3N)O[C@@H]2CO)[C@H](N)[C@@H](O)[C@@H]1O (stereo partly specified) | 4*
COC(=O)C(=O)NC1C=CS(=O)(=O)C1 (stereo unspecified) | 59
C[N+](C)(C)CCSSCC[N+](C)(C)C | 59
COc1ccccc1NC(=O)NCC(c1ccsc1)N(C)C (stereo unspecified) | 69
CC(=O)N1CCc2c(sc(NC(=O)CSc3ccc(Cl)cc3)c2C(N)=O)C1 | -4*
COc1ccc(-c2ccc(N3CCN(S(=O)(=O)/C=C\c4ccccc4)CC3)nn2)cc1 | 70
CCCc1cc(Nc2ccc(NC(C)=O)cc2)n2nc3nc(C)cc(C)c3c2n1 | 77
COc1ccc(-c2nn(-c3ccccc3)cc2CN(Cc2ccccc2)C(=O)/C=C/C(=O)O)cc1 | 61
Cc1cc(SCc2[nH]nc3oc(=O)cc(C)c23)c(Cl)cc1Cl | 59
O=C(NCc1ccc2[nH]c3c(c2c1)CCCC3)c1ccc(C(F)(F)F)cc1 | 43
CCOC(=O)C1=C(N)CC(C(=O)OCC)=C(N)C1 | 16*
Brc1ccc(Br)c2ccccc12 | 56
COC(=O)c1ccsc1NC(=O)/C=C/c1ccc(OC)c(OC)c1 | 72
CCCS(=O)(=O)N1CCCc2ccc(NS(=O)(=O)CC(C)C)cc21 | 57
Oc1c(Br)cc(Br)cc1C=Nc1cccc(Cl)c1 | 20*
